Molecules are shown by their SMILES. Results filed as inconclusive are left out. Active and inactive are the calls of the source. Unless noted, calls follow the shape of the dose curve; as a rule, active = well fitted curve in the direction sought with a large enough effect in the repeat runs; inconclusive = weak or mixed curves; inactive = no such curve, though single readings can be large; an effect the other way counts as inactive or inconclusive.

In test [1] the target is Thyrotropin-releasing hormone receptor (Homo sapiens) (UniProt P34981). Briefly: qHTS assay to identify small molecule agonists of the thyrotropin-releasing hormone receptor (TRHR) signaling pathway (AID 1346891; calls by dose curve;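 also: HEK293 cells expressing TRHR with calcium dye readout; series mostly up to about 58 µM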). The method in brief:
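HEK293/TRHR cells, 1500 per well, 18 h 37 °C; Ca dye 2 h 37 °C; pin-tool compound addition (agonist mode); kinetic fluorescence 3 min, 1 s reads; 15 concentrations, triplicate.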

A short description of test [2]: Human pregnane X receptor (PXR) small molecule agonists, qHTS cell viability counter screen (AID 1346977). Also: nearly all actives have a fitted effect of over 50% in size. In outline: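 Fluorescence read-out (CellTiter-Fluor) of viability in PXR-Luc HepG2 cells, multiplexed with the luciferase agonist read. Compounds in DMSO added after 5hr plating; 24hr total exposure at 37C, 5% CO2.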
Test [3] is described as follows: Caspase-3/7 induction in HepG2 cells by small molecules, qHTS assay (AID 1346978). Also: nearly all actives have a fitted effect of over 15% in size. The method in brief:
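Caspase-3/7 induction was measured by Caspase-Glo 3/7 luminescence (30 min, room temperature) after a 17 hr compound exposure of wild-type HepG2 cells seeded at 2,000 per well and pre-incubated 5 hr.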

A short description of test [4]: Caspase-3/7 induction in CHO-K1 cells by small molecules, qHTS cell viability counter screen (AID 1346979). Also: nearly all actives have a fitted effect of over 35% in size. The method in brief:
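CHO-K1 wt, 1,500 cells/well; 5hr pre-incubation 37C/5% CO2; compound pin transfer (DMSO); 16hr exposure; CellTiter-Fluor added, 1hr, fluorescence read.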

Test [5] can be described thus: Caspase-3/7 induction in CHO-K1 cells by small molecules, qHTS assay (AID 1346980). Also: nearly all actives have a fitted effect of over 15% in size. In outline:
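Luminescent Caspase-Glo 3/7 read (30min, room temperature) quantified apoptosis induction. Cells were wild-type CHO-K1, treated with compound for 17hr at 37 C and 5% CO2.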

Test [6] can be described thus: Caspase-3/7 induction in HepG2 cells by small molecules, qHTS cell viability counter screen (AID 1346981). Also: series mostly up to about 92 µM; nearly all actives have a fitted effect of over 30% in size. In outline: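 In this quantitative HTS counter screen, compounds delivered in DMSO were left on unmodified HepG2 cells for 16 hr at 37 C. Viability was then determined fluorometrically with CellTiter-Fluor, in parallel with caspase-3/7 induction in the same wells.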

In test [7] the target is Nuclear receptor subfamily 1 group I member 2 (Homo sapiens) (UniProt O75469). The experiment in a line: Human pregnane X receptor (PXR) small molecule agonists, qHTS assay (AID 1346982). Also: nearly all actives have a fitted effect of over 35% in size. The method in brief: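 Reporter HepG2 cells expressing PXR-Luc are cultured in charcoal-stripped FBS (5%), treated with compounds for 24 hr at 37 C, and assayed by ONE-Glo luminescence after 30 min at room temperature.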
Chain of Nuclear receptor subfamily 1 group I member 2 (Homo sapiens) (O75469 whole entry, looked up): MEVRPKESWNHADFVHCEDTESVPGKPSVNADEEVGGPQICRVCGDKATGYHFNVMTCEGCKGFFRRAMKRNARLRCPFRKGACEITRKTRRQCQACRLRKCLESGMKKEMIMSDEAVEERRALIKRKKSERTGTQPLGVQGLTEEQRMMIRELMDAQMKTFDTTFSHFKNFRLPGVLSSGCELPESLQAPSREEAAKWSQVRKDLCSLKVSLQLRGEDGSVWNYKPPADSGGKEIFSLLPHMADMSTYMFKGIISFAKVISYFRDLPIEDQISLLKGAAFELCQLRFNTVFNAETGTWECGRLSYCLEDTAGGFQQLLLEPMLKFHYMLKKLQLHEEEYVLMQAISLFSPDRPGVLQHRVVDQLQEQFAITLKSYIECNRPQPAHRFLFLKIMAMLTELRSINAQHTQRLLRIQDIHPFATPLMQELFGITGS

Test [8] deals with Acetylcholinesterase (Homo sapiens) (UniProt P22303). Briefly: Acetylcholinesterase (AChE) small molecule antagonists: colormetric cell-based qHTS assay (AID 1347395; calls by dose curve; also: nearly all actives have a fitted effect of over 30% in size; also: potency is read from the fitted curve at half-maximal effect). The method in brief:
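SH-SY5Y cells; cpd 30 min 37 C; + DTNB/acetylthiocholine, 90 min 37 C; colorimetric thiocholine read; qHTS.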

Test [9] has the same target. Briefly: Acetylcholinesterase (AChE) small molecule antagonists: enzyme-based qHTS assay (AID 1347397; calls by dose curve; also: nearly all actives have a fitted effect of over 55% in size). As to conditions: Potency: AChE enzyme activity inhibition; outcome: AChE enzyme activity inhibition. The method in brief: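 First, recombinant human AChE (50 mU/mL as dispensed) received test compound or DMSO. Second, plates stood 30 min at room temperature. Third, DTNB and acetylthiocholine were added, followed by 10 min at room temperature and colorimetric detection.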

For test [10] the target is unchanged. Briefly: Acetylcholinesterase (AChE) small molecule antagonists: fluorescence cell-based qHTS assay (AID 1347398; calls by dose curve; also: nearly all actives have a fitted effect of over 50% in size). As to conditions: Potency: AChE activity; outcome: AChE activity. In outline:
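Homogeneous quantitative HTS format. SH-SY5Y cells seeded at 2,000 per well settle overnight at 37 C. Compound pretreatment runs 30 min (37 C, 5% CO2); substrate/probe mix then reacts 40 min at RT before reading 490/520 nm.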

For test [11] the target is unchanged. The experiment in a line: Acetylcholinesterase (AChE) small molecule antagonists: enzyme-based qHTS assay with human liver microsomes (AID 1347399; calls by dose curve; also: nearly all actives have a fitted effect of over 60% in size). As to conditions: Potency: qHTS inhibition; outcome: qHTS inhibition. In outline: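 Recombinant human AChE (50 mU/mL in the enzyme mix) and human liver microsomes (0.25 mg/mL final) were preincubated with compound and NADPH (0.25 mg/mL final) for 30 min at 37 C. Acetylthiocholine/DTNB was then added; thiocholine was read colorimetrically after 10 min at room temperature.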

For test [12], the target named is Cytochrome P450 2C19 (Homo sapiens) (UniProt P33261). The experiment in a line: Cytochrome P450 Family 2 Subfamily C Member 19 (CYP2C19) small molecule antagonists: luciferase reporter qHTS assay (AID 1671197). Also: nearly all actives have a fitted effect of over 65% in size. Also: potency is read from the fitted curve at half-maximal effect. The method in brief: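 Quantitative high-throughput screen of the Tox21 library using CYP2C19 with proluciferin substrate. Reaction: NADPH regeneration, 37C, 1 h, after 10 min compound preincubation at room temperature. Readout: luminescence.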
Chain of Cytochrome P450 2C19 (Homo sapiens) (P33261 whole entry, looked up): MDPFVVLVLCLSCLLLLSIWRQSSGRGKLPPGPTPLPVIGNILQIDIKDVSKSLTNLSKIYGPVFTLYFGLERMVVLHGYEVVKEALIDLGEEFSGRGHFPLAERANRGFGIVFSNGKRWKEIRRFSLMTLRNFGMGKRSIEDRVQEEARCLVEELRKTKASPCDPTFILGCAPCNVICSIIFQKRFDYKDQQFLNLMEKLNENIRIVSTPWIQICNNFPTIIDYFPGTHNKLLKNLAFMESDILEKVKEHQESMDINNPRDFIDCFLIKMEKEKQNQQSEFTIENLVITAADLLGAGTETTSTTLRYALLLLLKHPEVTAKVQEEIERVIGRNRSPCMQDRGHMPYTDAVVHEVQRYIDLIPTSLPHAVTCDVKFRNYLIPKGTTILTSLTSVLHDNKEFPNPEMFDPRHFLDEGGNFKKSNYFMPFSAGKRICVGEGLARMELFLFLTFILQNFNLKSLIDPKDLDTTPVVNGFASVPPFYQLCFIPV

For test [13], the target named is Cytochrome P450 2C9 (Homo sapiens) (UniProt P11712). The experiment in a line: Cytochrome P450 Family 2 Subfamily C Member 9 (CYP2C9) small molecule antagonists: luciferase reporter qHTS assay (AID 1671198). Also: series mostly up to about 120 µM; nearly all actives have a fitted effect of over 50% in size. The method in brief: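 Enzyme-substrate mix preincubated with compound 10 min at room temperature; reaction started with NADPH regeneration solution, 1 h 37C. Luminescent luciferin product read after 20 min detection reagent.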
Chain of Cytochrome P450 2C9 (Homo sapiens) (P11712 whole entry, looked up): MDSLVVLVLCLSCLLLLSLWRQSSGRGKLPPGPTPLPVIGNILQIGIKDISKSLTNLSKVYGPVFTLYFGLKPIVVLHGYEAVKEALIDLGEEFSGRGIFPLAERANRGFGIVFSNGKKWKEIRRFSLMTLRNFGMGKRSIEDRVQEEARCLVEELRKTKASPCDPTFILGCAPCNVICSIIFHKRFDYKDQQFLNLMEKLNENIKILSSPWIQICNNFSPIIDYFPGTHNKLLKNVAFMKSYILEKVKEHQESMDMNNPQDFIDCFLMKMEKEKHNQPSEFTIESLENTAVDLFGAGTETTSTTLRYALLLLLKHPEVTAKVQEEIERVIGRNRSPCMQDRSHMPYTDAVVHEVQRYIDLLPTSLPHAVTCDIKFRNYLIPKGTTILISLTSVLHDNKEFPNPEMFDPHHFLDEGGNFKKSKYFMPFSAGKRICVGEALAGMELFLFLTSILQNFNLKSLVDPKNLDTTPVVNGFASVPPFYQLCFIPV

Test [14] concerns the target Cytochrome P450 1A2 (Homo sapiens) (UniProt P05177). The experiment in a line: Cytochrome P450 Family 1 Subfamily A Member 2 (CYP1A2) small molecule antagonists: luciferase reporter qHTS assay (AID 1671199). Also: series mostly up to about 120 µM; nearly all actives have a fitted effect of over 50% in size. The method in brief: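 Steps: enzyme-substrate mix dispensed; test compounds and furafylline control pinned in; 10 min room temperature; NADPH regeneration solution added, 1 h; reaction stopped with luciferin detection reagent; luminescence read after 20 min.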

The target of test [15] is Cytochrome P450 3A4 (Homo sapiens) (UniProt P08684). The experiment in a line: Cytochrome P450 Family 3 Subfamily A Member 4 (CYP3A4) small molecule antagonists: luciferase reporter qHTS assay (AID 1671201). The method in brief: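 Luminescent readout (RLU) proportional to CYP3A4 activity, from luciferin generated off a proluciferin substrate. Enzyme–substrate mix plus compound 10 min at room temp, NADPH regeneration 1 h, detection reagent 20 min.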
Chain of Cytochrome P450 3A4 (Homo sapiens) (P08684 whole entry, looked up): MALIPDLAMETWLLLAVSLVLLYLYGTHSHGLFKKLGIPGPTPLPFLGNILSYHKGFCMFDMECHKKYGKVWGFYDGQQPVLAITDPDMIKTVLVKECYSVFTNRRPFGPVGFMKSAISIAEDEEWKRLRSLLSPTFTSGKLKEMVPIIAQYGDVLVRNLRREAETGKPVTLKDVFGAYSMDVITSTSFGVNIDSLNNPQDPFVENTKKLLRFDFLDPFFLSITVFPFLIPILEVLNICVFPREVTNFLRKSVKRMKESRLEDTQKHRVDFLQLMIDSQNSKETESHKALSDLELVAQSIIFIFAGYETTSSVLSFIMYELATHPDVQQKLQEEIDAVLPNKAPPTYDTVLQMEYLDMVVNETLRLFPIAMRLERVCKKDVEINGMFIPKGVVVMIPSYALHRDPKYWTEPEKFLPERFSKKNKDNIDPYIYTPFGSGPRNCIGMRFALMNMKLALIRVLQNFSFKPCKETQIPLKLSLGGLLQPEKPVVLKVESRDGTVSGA

Test [16] deals with Voltage-gated inwardly rectifying potassium channel KCNH2 (Homo sapiens) (UniProt Q12809). The experiment in a line: Human Ether-a-go-go-Related Gene (hERG) channel small molecule antagonists: fluorescence cell-based qHTS assay (AID 1671200). The method in brief:
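Read-out: thallium influx as a surrogate for potassium, tracked as fluorescence (480 nm ex/540 nm em) every second for 2 min after Stimulus Buffer addition in dye-loaded hERG-U2OS cells.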

In test [17] the target is Cytochrome P450 2D6 (Homo sapiens) (UniProt P10635). The experiment in a line: Cytochrome P450 Family 2 Subfamily D Member 6 (CYP2D6) small molecule antagonists: luciferase reporter qHTS assay (AID 1671196). Also: nearly all actives have a fitted effect of over 50% in size. Also: potency is read from the fitted curve at half-maximal effect. The method in brief: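 Test chemicals meet CYP2D6 plus proluciferin substrate (10 min, RT); NADPH regenerating solution then drives turnover for 1 h. Detection reagent halts the reaction; luminescence measured after 20 min.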
Chain of Cytochrome P450 2D6 (Homo sapiens) (P10635 whole entry, looked up): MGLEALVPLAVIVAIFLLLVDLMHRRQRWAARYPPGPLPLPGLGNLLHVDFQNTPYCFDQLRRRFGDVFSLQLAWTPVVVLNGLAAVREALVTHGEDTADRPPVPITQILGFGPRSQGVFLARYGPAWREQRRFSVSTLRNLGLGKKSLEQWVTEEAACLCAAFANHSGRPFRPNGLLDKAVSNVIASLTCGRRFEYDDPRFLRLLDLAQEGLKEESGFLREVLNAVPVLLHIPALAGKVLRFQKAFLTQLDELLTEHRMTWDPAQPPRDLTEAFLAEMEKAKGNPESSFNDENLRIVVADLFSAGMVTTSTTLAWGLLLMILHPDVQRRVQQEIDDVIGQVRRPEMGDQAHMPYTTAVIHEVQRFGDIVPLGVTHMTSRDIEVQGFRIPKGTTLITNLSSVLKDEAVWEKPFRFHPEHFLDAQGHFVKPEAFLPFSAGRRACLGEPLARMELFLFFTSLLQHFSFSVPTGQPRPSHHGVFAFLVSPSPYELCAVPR

Chain of Acetylcholinesterase (Homo sapiens) (P22303 whole entry, looked up): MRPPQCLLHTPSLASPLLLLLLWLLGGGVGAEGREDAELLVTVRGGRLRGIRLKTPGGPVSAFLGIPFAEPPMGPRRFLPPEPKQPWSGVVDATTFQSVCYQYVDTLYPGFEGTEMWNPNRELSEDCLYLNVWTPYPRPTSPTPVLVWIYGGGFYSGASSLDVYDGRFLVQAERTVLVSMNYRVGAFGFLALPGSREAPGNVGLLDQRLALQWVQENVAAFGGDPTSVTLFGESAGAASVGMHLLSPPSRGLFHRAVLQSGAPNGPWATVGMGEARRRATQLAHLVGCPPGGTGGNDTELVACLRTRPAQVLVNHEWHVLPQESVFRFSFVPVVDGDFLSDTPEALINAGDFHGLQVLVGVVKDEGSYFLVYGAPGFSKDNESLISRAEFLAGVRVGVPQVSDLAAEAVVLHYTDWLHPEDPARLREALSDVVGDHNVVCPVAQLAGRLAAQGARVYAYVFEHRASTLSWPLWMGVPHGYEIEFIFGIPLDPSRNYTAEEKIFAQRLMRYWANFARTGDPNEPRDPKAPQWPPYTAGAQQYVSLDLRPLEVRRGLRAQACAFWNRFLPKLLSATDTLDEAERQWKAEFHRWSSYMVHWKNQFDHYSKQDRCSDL
Chain of Voltage-gated inwardly rectifying potassium channel KCNH2 (Homo sapiens) (Q12809 whole entry, looked up): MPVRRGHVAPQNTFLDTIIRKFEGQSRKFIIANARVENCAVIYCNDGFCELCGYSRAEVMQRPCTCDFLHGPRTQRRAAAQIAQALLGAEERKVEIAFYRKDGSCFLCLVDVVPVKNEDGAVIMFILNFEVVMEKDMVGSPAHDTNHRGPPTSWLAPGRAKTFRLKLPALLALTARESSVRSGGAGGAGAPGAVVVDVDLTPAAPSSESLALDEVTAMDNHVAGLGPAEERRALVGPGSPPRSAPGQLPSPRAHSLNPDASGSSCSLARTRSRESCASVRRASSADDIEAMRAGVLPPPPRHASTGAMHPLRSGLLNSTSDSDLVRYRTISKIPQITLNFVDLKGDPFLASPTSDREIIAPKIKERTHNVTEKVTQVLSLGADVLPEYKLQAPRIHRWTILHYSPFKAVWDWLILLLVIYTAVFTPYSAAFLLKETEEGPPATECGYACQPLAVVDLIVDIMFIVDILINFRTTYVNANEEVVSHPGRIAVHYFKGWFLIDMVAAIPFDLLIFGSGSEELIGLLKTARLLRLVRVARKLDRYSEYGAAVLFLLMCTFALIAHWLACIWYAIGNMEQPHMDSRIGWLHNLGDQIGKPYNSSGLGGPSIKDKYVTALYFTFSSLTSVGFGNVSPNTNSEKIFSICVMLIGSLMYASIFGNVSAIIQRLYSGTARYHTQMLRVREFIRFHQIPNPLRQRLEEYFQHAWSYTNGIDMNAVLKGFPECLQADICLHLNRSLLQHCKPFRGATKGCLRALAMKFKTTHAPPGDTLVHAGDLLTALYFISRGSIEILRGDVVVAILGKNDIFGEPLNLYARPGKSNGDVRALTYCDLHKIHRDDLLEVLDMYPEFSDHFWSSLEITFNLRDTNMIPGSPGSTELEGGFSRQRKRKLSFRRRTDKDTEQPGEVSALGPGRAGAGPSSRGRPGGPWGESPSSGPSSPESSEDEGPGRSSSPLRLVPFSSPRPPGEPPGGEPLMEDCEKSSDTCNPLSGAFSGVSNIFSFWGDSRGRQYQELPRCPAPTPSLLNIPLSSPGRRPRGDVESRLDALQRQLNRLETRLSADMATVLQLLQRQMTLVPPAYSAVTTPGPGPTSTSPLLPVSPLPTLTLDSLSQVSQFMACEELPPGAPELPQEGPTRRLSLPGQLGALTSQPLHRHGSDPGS
Chain of Thyrotropin-releasing hormone receptor (Homo sapiens) (P34981 whole entry, looked up): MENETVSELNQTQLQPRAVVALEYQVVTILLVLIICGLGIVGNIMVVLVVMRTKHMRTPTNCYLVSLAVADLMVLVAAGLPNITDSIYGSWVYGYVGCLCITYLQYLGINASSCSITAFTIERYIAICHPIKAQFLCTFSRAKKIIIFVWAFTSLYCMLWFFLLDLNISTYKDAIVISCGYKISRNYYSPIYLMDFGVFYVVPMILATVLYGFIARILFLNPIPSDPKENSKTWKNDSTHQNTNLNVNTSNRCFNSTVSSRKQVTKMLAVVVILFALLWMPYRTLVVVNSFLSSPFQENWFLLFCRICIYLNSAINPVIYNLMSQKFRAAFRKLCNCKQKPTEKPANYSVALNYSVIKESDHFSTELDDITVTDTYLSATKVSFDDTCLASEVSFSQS

Regarding `CCC(=O)c1ccc(Cl)cc1`, the result in test [1], in test [3] and in test [5] was inactive. For the same molecule, the Potency result in test [2], in test [4], in test [6], in test [7], in test [8] and in [9] was “inactive” each time. Moreover, the Potency entry in test [10], in test [11], in [12], in test [13], in [14] and in test [15] was “inactive” in each case.
`CC[C@@H](CO)NC(=O)[C@@H]1C=C2c3cccc4[nH]cc(c34)C[C@H]2N(C)C1`: the molecule was classed as inactive in test [1], in [3] and in test [5]. Besides, the Potency result in test [2], in [4], in test [6], in test [7], in [11] and in test [16] was “inactive” throughout. Besides, the Potency entry in test [15] was “inactive”. Further, the Potency in test [8] is 17.4 µM (active).
As for `CCCN1CCC[C@@H]2Cc3[nH]ncc3C[C@H]21`, the molecule was classed as inactive in [1], in test [3] and in test [5]. In addition, the Potency result in test [2], in [4], in test [6], in test [7], in test [9] and in test [11] was “inactive” each time. Further, the Potency result in test [12], in test [13], in test [14], in test [16] and in [15] was “inactive” in each case. The Potency in [8] was 27.5 µM (active); in test [17], 30.9 µM (active).
Consider `C=CCCC#N`, for which the molecule was classed as inactive in test [1], in test [3] and in test [5]. The Potency entry in test [2], in test [4], in [6], in test [7], in test [8] and in [10] was “inactive” each time. Moreover, the Potency entry in test [11], in test [13], in test [16] and in [15] was “inactive” in each case. The Potency in test [17] was 38.9 µM (active); in [12], 61.7 µM (active).
In the case of `O=C(Cl)CCl`, the call in test [1], in test [3] and in test [5] was inactive. Besides, the Potency entry in [2], in [4], in test [6], in [7], in [8] and in [9] was “inactive” in each case. For the same molecule, the Potency entry in test [10], in [11], in test [13], in test [16] and in test [15] was “inactive” throughout. The Potency in test [17] is 71.4 µM (active).
For the molecule `CC(C)(C)C(=O)C(Cl)Cl`, the call in test [1], in test [3] and in test [5] was inactive. For the same molecule, the Potency result in test [2], in test [4], in test [6], in test [7], in test [8] and in test [10] was “inactive” each time. Also, the Potency entry in test [11], in test [17], in test [12], in test [13] and in test [15] was “inactive” each time.
`CN1COCN(Cc2cnc(Cl)s2)/C1=N\[N+](=O)[O-]`: the call in test [1], in test [3] and in test [5] was inactive. Further, the Potency result in [2], in [4], in [6], in test [7], in test [8] and in test [9] was “inactive” in each case. Also, the Potency result in test [10], in test [11], in test [17], in [12], in test [16] and in test [15] was “inactive” in each case.
`CCN(CC)C1CCCCC1`: the molecule was called inactive in [1], in test [3] and in [5]. Further, the Potency entry in [2], in [4], in test [6], in test [7], in test [9] and in test [10] was “inactive” throughout. In addition, the Potency entry in test [11], in [17], in test [12], in test [13], in [16] and in [15] was “inactive” each time.

For the origin of these results see PubChem BioAssay (Tox21).
